Experiment [1] deals with Cytochrome P450 2D6 (Homo sapiens) (UniProt P10635). Briefly: qHTS Assay for Inhibitors and Substrates of Cytochrome P450 2D6 (AID 891). Also: nearly all actives have a fitted effect of over 60% in size. Also: potency is read from the fitted curve at half-maximal effect. The gist of the method:
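Luminescent read-out of luciferin formed by 5 nM human CYP2D6 demethylating 30 uM Luciferin-ME EGE (Km level) over 60 min at room temperature after NADPH regeneration addition. Data normalized to full inhibition by 1.43 uM quinidine.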
(In general: Quantitative high-throughput screening tests each substance at several concentrations.)

Experiment [2] is described as follows: qHTS Assay for Identification of Small Molecule Agonists for Hypoxia Response Element Signaling Pathway (AID 914; active = well fitted activation curve with a large enough effect in the signal ratio, with a control signal flat, not every such curve was filed as active; the % refers to the signal ratio; also: % of control where 0% means no effect). To be noted: ME-180 (cervical carcinoma) HRE-bla reporter, beta-lactamase ratio, CoCl2, 17 h; hits give high values. The gist of the method:
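HRE-bla ME-180 cells, overnight plating in Opti-MEM with 0.5% dialyzed FBS; cpd titration + EC50 CoCl2, 17 h, 37 degrees Celsius; CCF4 2.5 h RT; 460/530 nm ratio; AC50.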

For experiment [3], the target named is Luciferin 4-monooxygenase (Photinus pyralis) (UniProt P08659). The experiment in a line: Biochemical firefly luciferase enzyme assay for NPC (AID 624030).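 Also: purified P. pyralis luciferase at 10 nM with luciferin and ATP substrate; 0% = DMSO and -100% = full luciferase inhibition by PTC124 control; nearly all actives have a fitted effect of over 70% in size.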 A digest of the protocol: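 Counter-screen for direct inhibition of the luciferase enzyme by approved-drug library compounds, run at 10 nM enzyme in 50 mM Tris acetate (final). Luminescence was read within 5 min of enzyme-buffer addition and normalized to PTC124 versus DMSO (0%).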
Chain of Luciferin 4-monooxygenase (Photinus pyralis) (P08659 whole entry, looked up): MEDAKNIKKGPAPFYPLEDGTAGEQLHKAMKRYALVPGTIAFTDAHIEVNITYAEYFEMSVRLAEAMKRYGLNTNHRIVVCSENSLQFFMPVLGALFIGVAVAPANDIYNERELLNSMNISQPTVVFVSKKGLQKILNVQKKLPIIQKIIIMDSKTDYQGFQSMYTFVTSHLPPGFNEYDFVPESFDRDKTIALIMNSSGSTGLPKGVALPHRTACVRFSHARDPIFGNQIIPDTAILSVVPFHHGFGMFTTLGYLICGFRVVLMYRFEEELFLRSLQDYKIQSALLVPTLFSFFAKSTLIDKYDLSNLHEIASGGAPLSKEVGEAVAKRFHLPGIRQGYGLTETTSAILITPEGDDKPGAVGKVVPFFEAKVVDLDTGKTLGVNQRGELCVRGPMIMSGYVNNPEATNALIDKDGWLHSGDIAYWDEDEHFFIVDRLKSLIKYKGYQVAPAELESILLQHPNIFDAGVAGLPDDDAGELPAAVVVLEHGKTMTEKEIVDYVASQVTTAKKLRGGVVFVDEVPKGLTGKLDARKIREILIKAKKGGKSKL

The nature of experiment [4]: qHTS Assay for Identification of Small Molecule Antagonists for Thrombopoietin (TPO) Signaling Pathway (AID 918). Also: potency is read from the fitted curve at half-maximal effect; nearly all actives have a fitted effect of over 60% in size. To be noted: TPO-dependent cell signaling reporter, antagonist mode. A digest of the protocol: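 Luminescence read-out: GPIIb-promoter luciferase in Ba/F3 cells carrying human TPO receptor. Compounds added with 26 pM TPO (EC50), 24 hrs, 37 C, 5% CO2; cells deprived of IL-3 overnight beforehand. Inhibition of signal scored.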

The target in experiment [5] is DNA dC->dU-editing enzyme APOBEC-3G (Homo sapiens) (UniProt Q9HC16). Briefly: qHTS for inhibitors of Vif-A3G interactions: Validation (AID 588379). Also: 0% is about no effect. The gist of the method: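 Yellow fluorescence (Ex 488, Em 500-530) of Vif-coexpressing HeLa A3G-eYFP cells, scanned by Acumen cytometer, reports blocked A3G degradation. Cells plated at 700/well overnight at 37 deg C before compound addition, then a further overnight compound incubation at 37 deg C.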
Chain of DNA dC->dU-editing enzyme APOBEC-3G (Homo sapiens) (Q9HC16 whole entry, looked up): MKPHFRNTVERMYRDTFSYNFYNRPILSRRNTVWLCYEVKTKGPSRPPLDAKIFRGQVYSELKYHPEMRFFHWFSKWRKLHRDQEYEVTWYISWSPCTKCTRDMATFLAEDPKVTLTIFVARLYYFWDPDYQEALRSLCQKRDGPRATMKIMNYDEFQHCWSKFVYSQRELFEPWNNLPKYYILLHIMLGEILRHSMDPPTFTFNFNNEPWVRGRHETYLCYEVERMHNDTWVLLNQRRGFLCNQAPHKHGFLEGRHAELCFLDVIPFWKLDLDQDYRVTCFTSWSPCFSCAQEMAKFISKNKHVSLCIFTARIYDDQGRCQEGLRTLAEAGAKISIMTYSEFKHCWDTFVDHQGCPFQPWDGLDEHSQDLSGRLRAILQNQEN

Experiment [6] deals with ATP-dependent 6-phosphofructokinase (Trypanosoma brucei brucei) (UniProt O15648). The experiment in a line: qHTS Assay to Find Inhibitors of T. brucei phosphofructokinase: hit validation (AID 492961).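 Also: luminescence reports ADP formed as PFK phosphorylates fructose-6-phosphate with ATP; % is scaled to controls: 0 for no effect and ±100 for the full control effect.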 The gist of the method:
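Percent activity derived from corrected luminescence, normalized between 0x and 1x enzyme controls, then fitted to concentration-response curves. Conditions: 1.25 nM PFK, 0.1 mM ATP, 0.5 mM F6P, 45 min RT.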

Experiment [7] is described as follows: S16 Schwann cell viability assay (CellTiter-Glo assay) (AID 624031).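 Also: cellular ATP luminescence as a viability measure; plate controls were DMSO-treated cells for no effect and cell-free wells for full effect; nearly all actives have a fitted effect of over 70% in size.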 The gist of the method: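 Untransfected S16 rat Schwann cells; compound 24 h, 37 °C/5% CO2; CellTiter-Glo ATP luminescence. % activity vs no-cell wells and DMSO controls (0%); concentration-effect curves classed by r2, response magnitude, activity.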
(In general: Cellular ATP, detected with luciferase, serves as a proxy for viable cell number.)

The nature of experiment [8]: S16 Schwann cell PMP22 intronic element firefly luciferase assay (AID 624032).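 Also: plate controls were DMSO for no effect and PTC124 positive control mean for full effect; nearly all actives have a fitted effect of over 30% in size.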 A digest of the protocol: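 Rat S16 Schwann cells stably carrying a PMP22 intronic element-driven Fluc reporter were seeded overnight, then exposed to compounds for 24 h at 37 °C. Luminescence was normalized to PTC124 (positive control) and DMSO (0% activity).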
Experiment [9] is described as follows: S16 Schwann cell PMP22 intronic element beta-lactamase assay (AID 624044; calls by dose curve;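 also: 0% = DMSO and -100% = potassium clavulanate positive control; nearly all actives have a fitted effect of over 15% in size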). The gist of the method:
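Beta-lactamase reporter under a PMP22 intronic regulatory element in stable S16 rat Schwann cells; 24 h compound exposure. 460 nm blue signal normalized between DMSO (0%) and potassium clavulanate, with 535 nm FRET tracking viability; curves classed by r2 and response.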

Experiment [10] deals with 7G8. The experiment in a line: qHTS profiling for inhibitors of Plasmodium falciparum proliferation (AID 504749).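 Also: 0% = DMSO vehicle and full inhibition = artemisinin control; nearly all actives have a fitted effect of over 60% in size.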 The note with it: P. falciparum in erythrocytes, SYBR Green DNA, 72 h; series mostly up to 28.7 µM. A digest of the protocol: (§1)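 Fluorescence of SYBR Green-bound parasite DNA, read at 485/535 nm, served as the growth measure. Infected erythrocytes were cultured with compound 72 h; artemisinin (0.29 uM) and DMSO wells defined the normalization range.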

Experiment [11] deals with AA1029. The experiment is described as above. The note with it: P. falciparum in erythrocytes, SYBR Green DNA, 72 h; series mostly up to 28.7 µM. A digest of the protocol:
as §1

The test system of experiment [12] is AS120. Described as above. The note with it: P. falciparum in erythrocytes, SYBR Green DNA, 72 h; series mostly up to 28.7 µM. A digest of the protocol: as §1
Experiment [13] deals with ATS189. Described as above. To be noted: P. falciparum in erythrocytes, SYBR Green DNA, 72 h; series mostly up to 28.7 µM. A digest of the protocol:
as §1

The test system of experiment [14] is C2A. The experiment is described as above. The note with it: P. falciparum in erythrocytes, SYBR Green DNA, 72 h; series mostly up to 28.7 µM. A digest of the protocol:
as §1

The test system of experiment [15] is CP185. Described as above. To be noted: P. falciparum in erythrocytes, SYBR Green DNA, 72 h; series mostly up to 28.7 µM. The gist of the method: as §1
The subject of experiment [16] is CP191. Described as above. To be noted: P. falciparum in erythrocytes, SYBR Green DNA, 72 h; series mostly up to 28.7 µM. A digest of the protocol: as §1
Experiment [17] deals with CP192. The experiment is described as above. To be noted: P. falciparum in erythrocytes, SYBR Green DNA, 72 h; series mostly up to 28.7 µM. The gist of the method:
as §1

Experiment [18] deals with CP194. The experiment is described as above. To be noted: P. falciparum in erythrocytes, SYBR Green DNA, 72 h; series mostly up to 28.7 µM. A digest of the protocol:
as §1

For experiment [19], the target named is Androgen receptor (Homo sapiens) (UniProt P10275). The experiment in a line: qHTS assay for small molecule agonists of androgen receptor signaling (AID 588515; active = well fitted curve in the direction sought with a large enough effect in the signal ratio, with a control signal flat; the % refers to the signal ratio; also: % is scaled to controls: 0 for no effect and ±100 for the full control effect). The note with it: AR-UAS-bla HEK293, beta-lactamase ratio, agonist 16 h; hits give high values. The gist of the method:
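Stimulation of an AR-responsive β-lactamase reporter in GripTite HEK293 cells was measured after 16 h compound exposure at 37 °C, via CCF4 fluorescence after 2 h RT. EC50 from Hill fits, normalized to R1881 at 30 nM.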

Experiment [20] has the same target. Briefly: qHTS assay for small molecule antagonists of androgen receptor signaling (AID 588516; active = well fitted curve in the direction sought with a large enough effect in the signal ratio, with a control signal flat, not every such curve was filed as active; the % refers to the signal ratio; also: % is scaled to controls: 0 for no effect and ±100 for the full control effect). The gist of the method:
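HEK293 AR-UAS-bla cells, 10% dialyzed FBS medium; cpd titration + R1881 10 nM final, 16 h 37 C; CCF4 2 h RT; FRET ratio; IC50/efficacy via Hill fit.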

Our source for the Potency, activation and outcome values is PubChem BioAssay (NCATS).

Several values for one entry are separate records, joined by “and”; a condition that tells them apart may be missing. Identical values can stand only once. A number with no mark means an inactive call. Results filed as inconclusive are left out. Activity calls are given as the source filed them. Unless noted, calls follow the shape of the dose curve; as a rule, active = well fitted curve in the direction sought with a large enough effect; inconclusive = small, poorly fitted or top-dose-only effect, or another doubt; inactive = no such curve, though single readings can be large; an effect the other way counts as inactive or inconclusive.

Chain of Androgen receptor (Homo sapiens) (P10275 whole entry, looked up): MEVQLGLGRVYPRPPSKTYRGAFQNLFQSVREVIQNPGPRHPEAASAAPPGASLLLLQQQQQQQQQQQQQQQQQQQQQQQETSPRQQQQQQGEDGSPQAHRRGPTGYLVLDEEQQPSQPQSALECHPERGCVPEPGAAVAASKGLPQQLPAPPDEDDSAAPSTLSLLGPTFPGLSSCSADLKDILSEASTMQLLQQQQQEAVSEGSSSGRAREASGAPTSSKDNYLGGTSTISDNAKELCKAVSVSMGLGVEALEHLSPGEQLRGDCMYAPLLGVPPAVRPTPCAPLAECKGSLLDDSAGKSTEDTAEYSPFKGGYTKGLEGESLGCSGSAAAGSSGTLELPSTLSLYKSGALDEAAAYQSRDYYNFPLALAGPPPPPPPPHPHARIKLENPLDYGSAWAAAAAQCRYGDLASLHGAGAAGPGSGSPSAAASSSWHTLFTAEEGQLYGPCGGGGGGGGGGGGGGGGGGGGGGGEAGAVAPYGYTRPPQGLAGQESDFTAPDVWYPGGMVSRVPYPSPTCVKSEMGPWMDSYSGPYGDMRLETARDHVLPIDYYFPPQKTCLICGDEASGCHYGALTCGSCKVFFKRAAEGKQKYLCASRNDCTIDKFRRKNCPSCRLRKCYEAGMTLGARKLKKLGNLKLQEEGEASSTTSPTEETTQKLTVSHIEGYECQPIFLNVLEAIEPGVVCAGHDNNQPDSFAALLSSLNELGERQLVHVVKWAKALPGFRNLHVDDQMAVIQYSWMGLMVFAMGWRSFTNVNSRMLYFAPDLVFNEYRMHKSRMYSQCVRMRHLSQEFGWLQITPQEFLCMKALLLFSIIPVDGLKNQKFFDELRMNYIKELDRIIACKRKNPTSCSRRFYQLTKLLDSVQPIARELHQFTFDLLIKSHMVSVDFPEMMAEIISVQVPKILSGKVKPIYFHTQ
Chain of Cytochrome P450 2D6 (Homo sapiens) (P10635 whole entry, looked up): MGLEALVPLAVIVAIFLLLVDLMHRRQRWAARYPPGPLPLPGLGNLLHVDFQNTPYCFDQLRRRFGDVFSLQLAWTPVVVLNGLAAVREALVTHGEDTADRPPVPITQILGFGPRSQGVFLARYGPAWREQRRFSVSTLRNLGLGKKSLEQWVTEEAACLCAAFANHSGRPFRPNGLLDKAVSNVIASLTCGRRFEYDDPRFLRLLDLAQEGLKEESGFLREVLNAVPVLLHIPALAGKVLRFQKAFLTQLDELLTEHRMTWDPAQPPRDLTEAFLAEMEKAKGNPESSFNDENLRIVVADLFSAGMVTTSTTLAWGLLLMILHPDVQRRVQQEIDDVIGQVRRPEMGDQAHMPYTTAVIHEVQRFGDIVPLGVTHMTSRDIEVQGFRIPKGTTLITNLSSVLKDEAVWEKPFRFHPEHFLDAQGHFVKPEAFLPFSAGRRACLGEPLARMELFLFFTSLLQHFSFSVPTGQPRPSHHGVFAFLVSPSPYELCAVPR
Chain of ATP-dependent 6-phosphofructokinase (Trypanosoma brucei brucei) (O15648 whole entry, looked up): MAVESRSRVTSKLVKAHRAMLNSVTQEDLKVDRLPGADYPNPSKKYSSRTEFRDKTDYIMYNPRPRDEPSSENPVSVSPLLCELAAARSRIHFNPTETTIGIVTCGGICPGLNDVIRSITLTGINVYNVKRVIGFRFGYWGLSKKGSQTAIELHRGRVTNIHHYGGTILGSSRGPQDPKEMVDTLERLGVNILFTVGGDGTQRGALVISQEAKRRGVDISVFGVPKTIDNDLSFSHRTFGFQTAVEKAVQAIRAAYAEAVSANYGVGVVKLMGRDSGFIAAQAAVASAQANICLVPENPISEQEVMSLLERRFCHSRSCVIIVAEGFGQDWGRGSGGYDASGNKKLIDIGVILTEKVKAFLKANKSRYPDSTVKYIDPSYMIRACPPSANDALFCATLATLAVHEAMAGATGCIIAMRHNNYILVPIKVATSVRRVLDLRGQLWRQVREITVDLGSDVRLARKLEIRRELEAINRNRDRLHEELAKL

As for `COc1ccc2c3c1O[C@@H]1C(=O)CC[C@@]4(O)[C@@H](C2)N(CC2CC2)CC[C@]314`, the Potency in experiment [1] is 5.01 µM (active).

With `COc1cc(C[C@H](C)N)c(OC)cc1I`, the activation in [2] was 2.02% and -7.45%.

As to `CC(C)[C@@]1(NC(=O)[C@@H]2C=C3c4cccc5[nH]cc(c45)C[C@@H]3N(C)C2)O[C@]2(O)[C@H]3CCCN3C(=O)[C@H](Cc3ccccc3)N2C1=O`, in experiment [1], the Potency result is “inactive”.

For the compound `c1ccc2c(c1)Sc1ccccc1N2C[C@H]1CN2CCC1CC2`, the Potency in experiment [1] is 0.398 µM (active). In addition, the compound was called inactive in experiment [3].

Consider `O=C(Nc1cc[c]([Sb](=[O])([OH])[OH])cc1)c1ccccc1`, for which the Potency entry in experiment [1] was “inactive”.

For `CCn1cnc2c(Nc3cccc(Cl)c3)nc(N[C@@H]3CCCC[C@H]3N)nc21`, in experiment [4], the Potency is 2.51 µM (active).

Turning to `N[C@H](Cn1ccc(=O)[nH]c1=O)C(=O)O`, the Potency in experiment [1] was 3.98 µM (active). Moreover, in experiment [2], the activation was 10.5%.

Turning to `CN1C[C@@H](CS(=O)(=O)N(C)C)C[C@H]2c3cccc4c3c(cn4C)C[C@@H]21`, the Potency in experiment [1] was 3.98 µM (active).

Consider `N[C@H](Cn1oc(=O)[nH]c1=O)C(=O)O`, for which the Potency result in [1] is “inactive”.

For the compound `CC(=O)c1c(O)c(C)c(O)c(Cc2c(O)c3c(c(C(=O)/C=C\c4ccccc4)c2O)OC(C)(C)C=C3)c1O`, the Potency in experiment [4] is 2.51 µM (active). In addition, in experiment [5], the outcome was inactive.

`C[N+]1(C)C2CC[C@H]1CC(OC(=O)[C@@H](CO)c1ccccc1)C2` (some centres undefined): the compound was called inactive in experiment [6], in experiment [3], in experiment [7], in experiment [8] and in experiment [9]. The Potency result in experiment [10], in experiment [11], in experiment [12], in experiment [13], in experiment [14] and in [15] was “inactive” in each case. For the same compound, the Potency result in experiment [16], in experiment [17] and in experiment [18] was “inactive” each time.

Regarding `Cc1ccc(O)cc1` (tested in a mixture with another compound), in [3], the result was inactive.

Consider `C=C(C)CCl`, for which the activation in experiment [19] is 8.69%. For the same compound, the result in experiment [20] was inactive.

Turning to `N#CC(Cl)(Cl)Cl`, in experiment [19], the activation is -3.49%. Moreover, the compound was classed as inactive in [20].

Consider `CC12CC1(C)C(=O)N(c1cc(Cl)cc(Cl)c1)C2=O` (centres undefined), for which the activation in experiment [19] was -2.56% and 15.9%.

On to `O=[N+]([O-])c1ccc(O)c([N+](=O)[O-])c1`, for which the result in [20] was inactive.
